In PubChem BioAssay (NCATS):
Inconclusive results are not listed. The source made the active and inactive calls. Unless noted, calls come from the whole dose curve; as a rule, active = well fitted curve in the direction sought with a large enough effect; inconclusive = small, poorly fitted or top-dose-only effect, or another doubt; inactive = no such curve, though single readings can be large; an effect the other way counts as inactive or inconclusive.

Key:
[1] = biological target: Luciferin 4-monooxygenase (Photinus pyralis) (UniProt P08659); test: Biochemical firefly luciferase enzyme assay for NPC (AID 624030);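 note: purified P. pyralis luciferase at 10 nM with luciferin and ATP substrate; 0% = DMSO and -100% = full luciferase inhibition by PTC124 control; nearly all actives have a fitted effect of over 70% in size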
Chain of Luciferin 4-monooxygenase (Photinus pyralis) (P08659 whole entry, looked up): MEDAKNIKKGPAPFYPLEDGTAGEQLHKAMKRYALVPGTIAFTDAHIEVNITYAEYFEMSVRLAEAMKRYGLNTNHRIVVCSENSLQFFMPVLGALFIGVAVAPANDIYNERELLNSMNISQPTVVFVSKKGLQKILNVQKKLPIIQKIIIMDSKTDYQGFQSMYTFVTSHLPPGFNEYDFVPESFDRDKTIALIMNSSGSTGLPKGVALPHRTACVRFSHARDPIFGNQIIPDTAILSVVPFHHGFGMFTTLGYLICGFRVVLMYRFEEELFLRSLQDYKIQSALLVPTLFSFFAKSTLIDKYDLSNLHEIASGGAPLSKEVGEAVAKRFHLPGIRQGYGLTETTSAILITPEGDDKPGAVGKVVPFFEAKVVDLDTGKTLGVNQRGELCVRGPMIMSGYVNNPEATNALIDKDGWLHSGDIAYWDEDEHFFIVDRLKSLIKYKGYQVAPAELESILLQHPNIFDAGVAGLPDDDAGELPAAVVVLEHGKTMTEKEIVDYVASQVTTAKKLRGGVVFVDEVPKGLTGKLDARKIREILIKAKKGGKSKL
Procedure, shortened: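 Counter-screen for direct inhibition of the luciferase enzyme by approved-drug library compounds, run at 10 nM enzyme in 50 mM Tris acetate (final). Luminescence was read within 5 min of enzyme-buffer addition and normalized to PTC124 versus DMSO (0%).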

[2] = S16 Schwann cell viability assay (CellTiter-Glo assay) (AID 624031);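 note: cellular ATP luminescence as a viability measure; plate controls were DMSO-treated cells for no effect and cell-free wells for full effect; nearly all actives have a fitted effect of over 70% in size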
Procedure, shortened: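 This viability control uses native rat S16 Schwann cells grown in DMEM plus 10% FBS. After a 24 h compound treatment at 37 °C, CellTiter-Glo luminescence reports ATP content, scaled against DMSO-treated and cell-free wells.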

[3] = S16 Schwann cell PMP22 intronic element firefly luciferase assay (AID 624032);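 note: plate controls were DMSO for no effect and PTC124 positive control mean for full effect; nearly all actives have a fitted effect of over 30% in size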
Procedure, shortened: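 Rat S16 Schwann cells stably carrying a PMP22 intronic element-driven Fluc reporter were seeded overnight, then exposed to compounds for 24 h at 37 °C. Luminescence was normalized to PTC124 (positive control) and DMSO (0% activity).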

[4] = S16 Schwann cell PMP22 intronic element beta-lactamase assay (AID 624044; calls by dose curve;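 note: 0% = DMSO and -100% = potassium clavulanate positive control; nearly all actives have a fitted effect of over 15% in size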)
Procedure, shortened: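 Rat S16 Schwann cells with beta-Lac driven by a PMP22 intronic element, compound-treated 24 h at 37 °C. LiveBLAzer FRET B/G read: 460 nm normalized to potassium clavulanate vs DMSO; 535 nm FRET as viability; concentration-effect curves classified.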

C2A = test: qHTS profiling for inhibitors of Plasmodium falciparum proliferation (AID 504749);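 note: 0% = DMSO vehicle and full inhibition = artemisinin control; nearly all actives have a fitted effect of over 60% in size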; conditions: P. falciparum in erythrocytes, SYBR Green DNA, 72 h; series mostly up to 28.7 µM
Procedure, shortened: (§1)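 P. falciparum-infected erythrocytes (0.3% parasitemia, 2.5% hematocrit final) were exposed to compounds for 72 h at 37 C in 5% CO2, then lysed with SYBR Green buffer overnight at room temperature; parasite DNA fluorescence was normalized to artemisinin and DMSO controls.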

CP217 = test: as above; conditions: P. falciparum in erythrocytes, SYBR Green DNA, 72 h; series mostly up to 28.7 µM
Procedure, shortened: as §1

CP250 = test: as above; conditions: P. falciparum in erythrocytes, SYBR Green DNA, 72 h; series mostly up to 28.7 µM
Procedure, shortened: as §1

CP252 = test: as above; conditions: P. falciparum in erythrocytes, SYBR Green DNA, 72 h; series mostly up to 28.7 µM
Procedure, shortened: as §1

CP256 = test: as above; conditions: P. falciparum in erythrocytes, SYBR Green DNA, 72 h; series mostly up to 28.7 µM
Procedure, shortened: as §1

CP260 = test: as above; conditions: P. falciparum in erythrocytes, SYBR Green DNA, 72 h; series mostly up to 28.7 µM
Procedure, shortened: as §1

Dd2 = test: as above; conditions: P. falciparum in erythrocytes, SYBR Green DNA, 72 h; series mostly up to 28.7 µM
Procedure, shortened: as §1

ECU = test: as above; conditions: P. falciparum in erythrocytes, SYBR Green DNA, 72 h; series mostly up to 28.7 µM
Procedure, shortened: as §1

ICS = test: as above; conditions: P. falciparum in erythrocytes, SYBR Green DNA, 72 h; series mostly up to 28.7 µM
Procedure, shortened: as §1

JCK = test: as above; conditions: P. falciparum in erythrocytes, SYBR Green DNA, 72 h; series mostly up to 28.7 µM
Procedure, shortened: as §1

N140 = test: as above; conditions: P. falciparum in erythrocytes, SYBR Green DNA, 72 h; series mostly up to 28.7 µM
Procedure, shortened: as §1

P93_24 = test: as above; conditions: P. falciparum in erythrocytes, SYBR Green DNA, 72 h; series mostly up to 28.7 µM
Procedure, shortened: as §1

SC27B = test: as above; conditions: P. falciparum in erythrocytes, SYBR Green DNA, 72 h; series mostly up to 28.7 µM
Procedure, shortened: as §1

[5] = biological target: Androgen receptor (Homo sapiens) (UniProt P10275); test: qHTS assay for small molecule agonists of androgen receptor signaling (AID 588515; active = well fitted curve in the direction sought with a large enough effect in the signal ratio, with a control signal flat; the % refers to the signal ratio; note: % is set by controls: 0 for no effect and ±100 for the full control effect); conditions: AR-UAS-bla HEK293, beta-lactamase ratio, agonist 16 h; stronger effect = higher value
Chain of Androgen receptor (Homo sapiens) (P10275 whole entry, looked up): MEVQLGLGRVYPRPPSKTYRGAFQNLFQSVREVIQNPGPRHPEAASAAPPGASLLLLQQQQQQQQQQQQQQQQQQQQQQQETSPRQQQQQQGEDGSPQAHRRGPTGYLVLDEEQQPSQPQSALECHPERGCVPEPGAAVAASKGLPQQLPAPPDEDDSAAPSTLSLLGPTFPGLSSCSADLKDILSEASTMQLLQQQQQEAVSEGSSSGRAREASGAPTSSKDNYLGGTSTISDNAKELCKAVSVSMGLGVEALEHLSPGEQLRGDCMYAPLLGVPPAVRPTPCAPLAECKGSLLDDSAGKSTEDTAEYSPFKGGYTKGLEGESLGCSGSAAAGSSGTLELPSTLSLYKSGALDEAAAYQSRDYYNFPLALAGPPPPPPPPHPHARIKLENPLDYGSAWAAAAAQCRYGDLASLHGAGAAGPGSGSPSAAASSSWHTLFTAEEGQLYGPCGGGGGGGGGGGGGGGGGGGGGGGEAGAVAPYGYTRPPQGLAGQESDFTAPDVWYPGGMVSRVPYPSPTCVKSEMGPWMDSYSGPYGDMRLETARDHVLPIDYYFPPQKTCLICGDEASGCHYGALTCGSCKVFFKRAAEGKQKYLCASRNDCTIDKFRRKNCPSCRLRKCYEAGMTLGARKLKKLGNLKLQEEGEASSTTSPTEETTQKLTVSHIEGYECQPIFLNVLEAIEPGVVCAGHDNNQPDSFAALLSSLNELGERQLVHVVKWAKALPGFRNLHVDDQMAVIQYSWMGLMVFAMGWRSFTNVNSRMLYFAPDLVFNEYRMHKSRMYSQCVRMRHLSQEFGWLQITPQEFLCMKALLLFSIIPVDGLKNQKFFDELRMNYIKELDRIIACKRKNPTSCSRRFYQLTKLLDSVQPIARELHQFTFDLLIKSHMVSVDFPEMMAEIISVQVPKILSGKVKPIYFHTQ
Procedure, shortened: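 EC50 and efficacy came from Hill fits of titrations (up to 92 uM) normalized to 30 nM R1881 as 100% and DMSO as 0%. Compound exposure was 16 h at 37 C on AR-UAS-bla HEK293 cells, with a 405/460/530 nm CCF4 fluorescence read.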

[6] = biological target: Androgen receptor (Homo sapiens) (UniProt P10275); test: qHTS assay for small molecule antagonists of androgen receptor signaling (AID 588516; active = well fitted curve in the direction sought with a large enough effect in the signal ratio, with a control signal flat, not every such curve was filed as active; the % refers to the signal ratio; note: % is set by controls: 0 for no effect and ±100 for the full control effect)
Procedure, shortened: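 HEK293 AR-UAS-bla cells, 10% dialyzed FBS medium; cpd titration + R1881 10 nM final, 16 h 37 C; CCF4 2 h RT; FRET ratio; IC50/efficacy via Hill fit.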

[7] = Cell Viability - LYMP2-014 (AID 983);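 note: plate controls were DMSO only for no effect and 92 µM tetraoctylammonium bromide for full effect; nearly all actives have a fitted effect of over 50% in size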
Procedure, shortened: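 Decrease in intracellular ATP after 24 hr treatment at 37 C, measured by luciferase luminescence, indicated cytotoxicity. Concentration-response data were fitted with the standard Hill equation to give AC50.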

CC(=O)OC1CC2CCC1(C)C2(C)C (stereo not given)
inactive: Potency [1] | Potency [2] | Potency [3] | Potency [4] | Potency (C2A) | Potency (CP217) | Potency (CP250) | Potency (CP252) | Potency (CP256) | Potency (CP260) | Potency (Dd2) | Potency (ECU) | Potency (ICS) | Potency (JCK) | Potency (N140) | Potency (P93_24) | Potency (SC27B)

CC1=C2[C@H](/C=C(\C)C(=O)O)CC[C@@H](C)[C@H]2CC1
inactive: activation [5] -0.457% | outcome [6]

CCCCCCCCCCCC(=O)O
inactive: Potency [7]
